Test in all cases: DAPPL (digital affinity profiling via proximity ligation, sequencing); 10 mM Tris-HCl pH 7.5, 50 mM NaCl, 1 mM DTT, 4% glycerol, room temperature, 30 min; GST-TFs on glutathione beads, 16-mer random dsDNA library, 0.1% formaldehyde crosslink after washing; high values mean tight binding
The target of one assay is T1, ELK1 (Homo sapiens, UniProt P19419 1-428).
T1 sequence: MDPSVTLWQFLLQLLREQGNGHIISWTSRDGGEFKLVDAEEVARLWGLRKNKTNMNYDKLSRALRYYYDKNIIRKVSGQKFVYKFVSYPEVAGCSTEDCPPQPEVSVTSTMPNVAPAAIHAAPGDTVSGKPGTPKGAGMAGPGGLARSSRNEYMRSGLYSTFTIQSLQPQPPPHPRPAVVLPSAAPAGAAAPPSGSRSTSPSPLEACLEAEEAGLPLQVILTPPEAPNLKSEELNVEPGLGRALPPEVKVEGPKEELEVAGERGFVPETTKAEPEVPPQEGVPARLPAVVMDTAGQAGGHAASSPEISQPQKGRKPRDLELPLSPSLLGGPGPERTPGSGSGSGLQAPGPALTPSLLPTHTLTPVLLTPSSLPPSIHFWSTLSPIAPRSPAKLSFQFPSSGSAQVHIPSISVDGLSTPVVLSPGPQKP
To be noted: protein: recombinant; tags: N-terminal GST; dsDNA, one strand shown. The method in brief:
(§1)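 Human transcription factors were made in yeast as GST fusions, captured on glutathione beads and barcoded with DNA. With a tag-only sample included, the pool was incubated with 200 nmole of a random double-stranded 16-mer DNA library in Tris/NaCl/DTT/glycerol buffer at room temperature for 30 min, then crosslinked with 0.1% formaldehyde after washing, ligated by proximity, amplified and sequenced. For binding signal, each hexamer's read frequency for a factor is divided by its frequency for the tag-only sample.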

A further assay concerns the target T2, GABPA (Homo sapiens, UniProt Q06546 1-454).
T2 sequence: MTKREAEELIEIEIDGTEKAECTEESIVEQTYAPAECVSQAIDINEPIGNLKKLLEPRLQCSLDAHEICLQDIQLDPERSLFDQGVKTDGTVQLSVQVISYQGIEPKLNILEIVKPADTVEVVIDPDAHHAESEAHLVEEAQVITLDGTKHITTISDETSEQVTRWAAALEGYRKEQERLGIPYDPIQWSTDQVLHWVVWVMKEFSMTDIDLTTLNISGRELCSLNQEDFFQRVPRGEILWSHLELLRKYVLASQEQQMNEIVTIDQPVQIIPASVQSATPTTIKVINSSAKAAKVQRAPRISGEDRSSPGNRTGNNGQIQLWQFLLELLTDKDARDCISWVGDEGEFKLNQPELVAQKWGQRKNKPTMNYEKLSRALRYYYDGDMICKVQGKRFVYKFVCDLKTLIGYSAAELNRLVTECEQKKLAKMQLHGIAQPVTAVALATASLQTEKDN
To be noted: protein: recombinant; tags: N-terminal GST; dsDNA, one strand shown. In short, it runs like this:
as §1

Another assay deals with T3, ELK3 (Homo sapiens, UniProt P41970 1-407).
T3 sequence: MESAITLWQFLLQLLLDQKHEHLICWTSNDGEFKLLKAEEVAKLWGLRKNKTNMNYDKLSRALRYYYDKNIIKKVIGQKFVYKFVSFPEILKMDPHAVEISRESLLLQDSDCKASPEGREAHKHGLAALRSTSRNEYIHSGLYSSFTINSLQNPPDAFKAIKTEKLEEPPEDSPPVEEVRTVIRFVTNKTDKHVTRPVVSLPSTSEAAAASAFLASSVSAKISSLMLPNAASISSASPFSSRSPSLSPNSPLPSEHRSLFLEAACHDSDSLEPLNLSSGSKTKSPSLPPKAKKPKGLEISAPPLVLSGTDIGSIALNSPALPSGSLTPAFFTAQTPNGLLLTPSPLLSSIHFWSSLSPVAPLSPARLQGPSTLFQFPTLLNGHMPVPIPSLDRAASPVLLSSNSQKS
To be noted: protein: recombinant; tags: N-terminal GST; dsDNA, one strand shown. The method in brief: as §1

The target in a further assay is T4, FEV (Homo sapiens, UniProt Q99581 1-238).
T4 sequence: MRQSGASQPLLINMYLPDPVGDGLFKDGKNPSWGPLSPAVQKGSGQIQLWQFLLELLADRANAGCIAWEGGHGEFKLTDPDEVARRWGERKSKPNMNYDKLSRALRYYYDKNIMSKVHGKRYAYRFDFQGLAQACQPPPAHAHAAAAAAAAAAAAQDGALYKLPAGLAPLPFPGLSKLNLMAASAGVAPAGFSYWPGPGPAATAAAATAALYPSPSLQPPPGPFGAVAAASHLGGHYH
As to conditions: protein: recombinant; tags: N-terminal GST; dsDNA, one strand shown. The method in brief: as §1

The next assay deals with HSF1 (Homo sapiens, UniProt Q00613 1-529). As to conditions: protein: recombinant; tags: N-terminal GST; chain copies: 3; dsDNA, one strand shown. The method in brief:
as §1

The target of the next assay is T5, ELK4 (Homo sapiens, UniProt P28324-2 1-405).
T5 sequence: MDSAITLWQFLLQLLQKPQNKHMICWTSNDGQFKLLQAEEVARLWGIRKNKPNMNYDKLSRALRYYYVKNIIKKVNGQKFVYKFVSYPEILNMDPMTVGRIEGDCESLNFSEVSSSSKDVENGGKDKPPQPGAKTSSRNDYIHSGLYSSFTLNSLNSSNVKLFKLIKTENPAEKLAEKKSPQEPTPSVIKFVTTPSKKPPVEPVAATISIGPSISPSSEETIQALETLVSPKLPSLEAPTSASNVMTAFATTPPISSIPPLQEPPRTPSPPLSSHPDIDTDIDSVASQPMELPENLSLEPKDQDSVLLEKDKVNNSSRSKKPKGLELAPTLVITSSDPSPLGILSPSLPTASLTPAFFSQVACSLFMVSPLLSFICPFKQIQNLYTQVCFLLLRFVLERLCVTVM
To be noted: protein: recombinant; tags: N-terminal GST; dsDNA, one strand shown. In short, it runs like this:
as §1

The target of the next assay is T6, ETV2 (Homo sapiens, UniProt O00321 1-342).
T6 sequence: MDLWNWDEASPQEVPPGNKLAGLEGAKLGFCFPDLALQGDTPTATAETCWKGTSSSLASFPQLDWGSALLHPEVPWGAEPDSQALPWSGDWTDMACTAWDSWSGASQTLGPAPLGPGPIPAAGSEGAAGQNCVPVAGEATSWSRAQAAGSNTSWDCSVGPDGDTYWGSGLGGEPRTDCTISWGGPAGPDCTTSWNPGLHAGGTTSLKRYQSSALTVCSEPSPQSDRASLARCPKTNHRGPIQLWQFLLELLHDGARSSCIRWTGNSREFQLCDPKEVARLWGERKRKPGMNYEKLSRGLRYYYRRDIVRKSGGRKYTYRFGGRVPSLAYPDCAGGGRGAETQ
As to conditions: protein: recombinant; tags: N-terminal GST; dsDNA, one strand shown. The method in brief:
as §1

Another assay has as its target T7, ELF3 (Homo sapiens, UniProt P78545 1-371).
T7 sequence: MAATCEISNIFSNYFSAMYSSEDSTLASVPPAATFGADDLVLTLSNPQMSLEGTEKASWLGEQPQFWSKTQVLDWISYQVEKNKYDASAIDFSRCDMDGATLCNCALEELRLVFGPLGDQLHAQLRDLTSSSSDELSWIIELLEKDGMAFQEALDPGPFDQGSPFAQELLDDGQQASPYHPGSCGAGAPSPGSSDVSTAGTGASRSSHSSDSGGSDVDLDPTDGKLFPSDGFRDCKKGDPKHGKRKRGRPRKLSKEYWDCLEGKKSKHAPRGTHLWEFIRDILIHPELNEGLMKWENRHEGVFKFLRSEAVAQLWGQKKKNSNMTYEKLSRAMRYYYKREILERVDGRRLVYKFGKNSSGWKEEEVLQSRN
As to conditions: protein: recombinant; tags: N-terminal GST; dsDNA, one strand shown. In short, it runs like this:
as §1

Another assay deals with CRX (Homo sapiens, UniProt O43186 1-299). As to conditions: protein: recombinant; tags: N-terminal GST; dsDNA, one strand shown. In short, it runs like this: as §1
For a further assay, the target named is ETV1 (Homo sapiens, UniProt P50549 1-477). To be noted: protein: recombinant; tags: N-terminal GST; dsDNA, one strand shown. In short, it runs like this:
as §1

Another assay deals with T8, ETV3L (Homo sapiens, UniProt Q6ZN32 1-361).
T8 sequence: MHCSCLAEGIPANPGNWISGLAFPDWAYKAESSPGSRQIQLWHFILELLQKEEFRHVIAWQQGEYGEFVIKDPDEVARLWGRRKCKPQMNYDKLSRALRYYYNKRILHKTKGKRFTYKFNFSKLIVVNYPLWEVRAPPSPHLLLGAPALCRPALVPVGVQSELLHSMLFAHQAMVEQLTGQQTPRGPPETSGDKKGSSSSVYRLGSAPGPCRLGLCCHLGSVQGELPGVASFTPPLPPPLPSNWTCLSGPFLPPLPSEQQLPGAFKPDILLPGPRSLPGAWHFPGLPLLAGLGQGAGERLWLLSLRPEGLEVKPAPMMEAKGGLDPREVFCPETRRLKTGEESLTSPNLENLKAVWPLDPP
To be noted: protein: recombinant; tags: N-terminal GST; dsDNA, one strand shown. In short, it runs like this: as §1

The target of the next assay is T9, SPDEF (Homo sapiens, UniProt O95238 1-335).
T9 sequence: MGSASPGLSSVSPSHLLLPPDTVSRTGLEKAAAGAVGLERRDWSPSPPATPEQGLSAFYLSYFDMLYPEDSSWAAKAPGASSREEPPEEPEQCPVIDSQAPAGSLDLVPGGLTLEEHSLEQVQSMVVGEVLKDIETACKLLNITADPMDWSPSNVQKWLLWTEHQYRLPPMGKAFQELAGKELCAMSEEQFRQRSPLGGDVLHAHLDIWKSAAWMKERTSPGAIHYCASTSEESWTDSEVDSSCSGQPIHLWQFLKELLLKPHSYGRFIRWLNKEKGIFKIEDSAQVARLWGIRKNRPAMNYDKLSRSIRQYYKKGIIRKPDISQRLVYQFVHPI
As to conditions: protein: recombinant; tags: N-terminal GST; dsDNA, one strand shown. The method in brief:
as §1

For a further assay, the target named is T10, ETV7 (Homo sapiens, UniProt Q9Y603 1-341).
T10 sequence: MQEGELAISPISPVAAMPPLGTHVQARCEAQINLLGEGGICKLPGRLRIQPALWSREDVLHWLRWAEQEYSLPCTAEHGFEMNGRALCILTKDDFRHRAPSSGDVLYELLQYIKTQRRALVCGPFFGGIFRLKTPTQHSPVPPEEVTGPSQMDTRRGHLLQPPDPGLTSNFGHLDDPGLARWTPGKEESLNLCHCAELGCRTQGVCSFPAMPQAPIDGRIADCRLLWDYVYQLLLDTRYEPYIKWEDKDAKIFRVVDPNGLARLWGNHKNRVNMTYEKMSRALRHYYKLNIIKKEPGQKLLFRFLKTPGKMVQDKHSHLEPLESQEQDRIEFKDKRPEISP
As to conditions: protein: recombinant; tags: N-terminal GST; dsDNA, one strand shown. The method in brief:
as §1

The target of the next assay is T11, EHF (Homo sapiens, UniProt Q9NZC4 1-300).
T11 sequence: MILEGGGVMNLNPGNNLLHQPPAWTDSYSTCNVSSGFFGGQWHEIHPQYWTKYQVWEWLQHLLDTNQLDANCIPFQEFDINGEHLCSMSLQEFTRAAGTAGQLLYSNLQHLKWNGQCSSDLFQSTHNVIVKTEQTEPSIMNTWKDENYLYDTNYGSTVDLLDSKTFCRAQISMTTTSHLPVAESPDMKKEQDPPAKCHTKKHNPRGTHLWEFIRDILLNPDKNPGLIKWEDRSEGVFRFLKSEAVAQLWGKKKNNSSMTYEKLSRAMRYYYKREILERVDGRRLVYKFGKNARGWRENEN
As to conditions: protein: recombinant; tags: N-terminal GST; dsDNA, one strand shown. In short, it runs like this: as §1

A further assay deals with T12, SPIC (Homo sapiens, UniProt Q8N5J4 1-248).
T12 sequence: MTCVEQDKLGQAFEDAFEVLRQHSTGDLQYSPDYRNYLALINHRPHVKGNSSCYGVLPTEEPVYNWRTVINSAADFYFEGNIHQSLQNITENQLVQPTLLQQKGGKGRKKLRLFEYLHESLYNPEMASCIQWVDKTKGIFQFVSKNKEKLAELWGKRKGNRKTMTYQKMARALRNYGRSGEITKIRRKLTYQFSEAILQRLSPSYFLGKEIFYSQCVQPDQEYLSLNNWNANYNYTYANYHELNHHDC
As to conditions: protein: recombinant; tags: N-terminal GST; dsDNA, one strand shown. In short, it runs like this: as §1

Sequence of HSF1 (Q00613 whole entry): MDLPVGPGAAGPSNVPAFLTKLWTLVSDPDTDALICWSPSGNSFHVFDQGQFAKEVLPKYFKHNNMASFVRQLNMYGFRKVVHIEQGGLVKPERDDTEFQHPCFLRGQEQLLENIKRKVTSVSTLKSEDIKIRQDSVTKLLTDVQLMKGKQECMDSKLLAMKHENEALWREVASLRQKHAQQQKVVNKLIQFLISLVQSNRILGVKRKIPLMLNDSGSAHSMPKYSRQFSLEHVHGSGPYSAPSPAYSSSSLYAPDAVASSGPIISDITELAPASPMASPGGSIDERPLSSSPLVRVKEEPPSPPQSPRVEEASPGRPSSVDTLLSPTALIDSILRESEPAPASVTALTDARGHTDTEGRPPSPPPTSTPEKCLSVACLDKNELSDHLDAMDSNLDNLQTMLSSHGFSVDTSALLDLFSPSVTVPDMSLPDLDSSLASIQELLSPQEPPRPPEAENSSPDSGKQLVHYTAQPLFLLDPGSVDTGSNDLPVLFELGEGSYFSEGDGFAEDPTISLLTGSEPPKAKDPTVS
Sequence of ETV1 (P50549 whole entry): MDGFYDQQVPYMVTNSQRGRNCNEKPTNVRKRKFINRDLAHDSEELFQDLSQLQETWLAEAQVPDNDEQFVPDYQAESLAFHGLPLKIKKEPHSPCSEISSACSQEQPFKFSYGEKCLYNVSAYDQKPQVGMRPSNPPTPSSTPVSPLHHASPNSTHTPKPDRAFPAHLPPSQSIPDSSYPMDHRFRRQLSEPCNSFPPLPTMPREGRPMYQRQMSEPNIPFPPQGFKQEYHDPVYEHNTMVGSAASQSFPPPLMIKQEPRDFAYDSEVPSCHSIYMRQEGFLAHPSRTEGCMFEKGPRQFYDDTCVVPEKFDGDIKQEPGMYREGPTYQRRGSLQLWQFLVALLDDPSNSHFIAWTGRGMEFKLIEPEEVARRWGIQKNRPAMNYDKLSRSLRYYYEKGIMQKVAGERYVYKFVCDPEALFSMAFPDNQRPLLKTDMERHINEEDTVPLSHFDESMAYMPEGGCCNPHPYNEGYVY
Sequence of CRX (O43186 whole entry): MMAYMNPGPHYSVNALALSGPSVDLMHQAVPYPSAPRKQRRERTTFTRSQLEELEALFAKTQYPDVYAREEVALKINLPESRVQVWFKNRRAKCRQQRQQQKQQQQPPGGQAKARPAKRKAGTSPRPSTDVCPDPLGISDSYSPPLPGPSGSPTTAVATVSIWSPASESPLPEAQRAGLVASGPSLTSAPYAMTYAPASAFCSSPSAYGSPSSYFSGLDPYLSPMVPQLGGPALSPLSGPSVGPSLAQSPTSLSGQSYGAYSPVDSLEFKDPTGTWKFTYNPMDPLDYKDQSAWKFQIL

Regarding TAGACA, the binding signal with ELK1 is 1.07 fold enrichment (6-mer frequency, TF over GST control); with GABPA it was 1.01 fold enrichment (6-mer frequency, TF over GST control); with ELK3, 1.02 fold enrichment (6-mer frequency, TF over GST control); in the assay with FEV it was 1.02 fold enrichment (6-mer frequency, TF over GST control); with HSF1, 1.11 fold enrichment (6-mer frequency, TF over GST control); with ELK4, 1.11 fold enrichment (6-mer frequency, TF over GST control). The binding signal is 1.01 fold enrichment (6-mer frequency, TF over GST control) in the assay with ETV2; 1.01 fold enrichment (6-mer frequency, TF over GST control) with ELF3; 1.03 fold enrichment (6-mer frequency, TF over GST control) in the assay with CRX; 1.01 fold enrichment (6-mer frequency, TF over GST control) with ETV1; 1.01 fold enrichment (6-mer frequency, TF over GST control) in the assay with ETV3L; 1.03 fold enrichment (6-mer frequency, TF over GST control) with SPDEF. Also, the binding signal with ETV7 was 1.07 fold enrichment (6-mer frequency, TF over GST control).

As to CTAGGA, the binding signal is 1.01 fold enrichment (6-mer frequency, TF over GST control) with EHF; 1.08 fold enrichment (6-mer frequency, TF over GST control) with HSF1; 1.01 fold enrichment (6-mer frequency, TF over GST control) in the assay with SPIC.

The values are drawn from publication PMC7862700, “An all-to-all approach to the identification of sequence-specific readers for epigenetic DNA modifications on cytosine”.
